For the first assay, the system named is RARa:RXR (NR concentration 270 nM, RXRa partner concentration 90 nM). Put plainly: PBM binding z-score (relative to random genomic background probes); higher = stronger binding; sequences stand for … in GC…GCGATTGACAGCGTAGAATGAAGG
The method, boiled down: (§1)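 Ligand-free nuclear receptor dimers were applied to custom Agilent 4×180K protein-binding microarrays whose double-stranded probes carried direct-repeat seeds, single-nucleotide variants, half-site ablations and random human genomic background sequences in 34-nt variable regions. Incubation lasted 1 h. Binding z-scores were computed against the random background probes from regression-normalized fluorescence.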
In turn, TCTAGCAGGCCAGAGGGTCACACAAGAGGTACGG returned a PBM binding z-score of 3.44.

For AGTCAAAGTTCACTTGGTAACGTAAGATTCAGCT, the PBM binding z-score turned out to be 2.62.

Take CCGACTGGGGCAGAAAGGTTACCATGCCATCCGG: the PBM binding z-score turned out to be 1.61.

Turning to GCTCGGAGGACACGGTCAGAGCTTTGTCCGTAGA, the PBM binding z-score is -0.541.

As to CCTATTAGTTGACCATAAGGTCAACCGAAGCTCG, the PBM binding z-score was found to be 5.3.

AGTCAAAGCTCATCTAGGTAACGTAAGATATGCT registered a PBM binding z-score of -0.0294.

Sequence TCTAGTTGGTCACGAAGGTCACACACGACGGGTA had a PBM binding z-score of 4.14.

TCAGATAGGTAATACAGGTGAAAGTCGGCATCTA showed a PBM binding z-score of 0.619.

CAGCCTAGGTCGGGGCCAGTATAGGAGGAACGTT: the PBM binding z-score was -0.269.

Regarding CGAACTAGATCAAGGACAGTGAATCTCCGCACGC, the PBM binding z-score is -0.24.

CGTCCAAGGTCAAGGTCAGCGAAAGAGACTCGAA came in with a PBM binding z-score of 4.95.

CAGCCTAGGTCAAGGCCAGTATAGGAGGAACGTT showed a PBM binding z-score of 1.93.

ATACCAAGGTGATCGTGAGGTGGTTGATACTAAC showed a PBM binding z-score of 0.474.

Sequence CAAACTAGGTCGCAGAGGTCAAAGTCCGTGCGTA came in with a PBM binding z-score of 7.01.

In turn, ATCTCTAAGTAAGACTCAGTTCAGTGAAGAACGC registered a PBM binding z-score of 0.541.

On to CGTCAAAGTTCAACTAAGGTAACGGAAAGCACGC, for which the PBM binding z-score was 3.89.

With TCTTGTAGATTAAAGGTTAAGAAAGCCGAAGCCT, the PBM binding z-score was found to be 2.09.

As for TCGTATAGGTAAAGGTGAAAGTCGAACGATATGA, the PBM binding z-score is 1.58.

For the sequence CCTGCTAGGTCAATGGTCAACTAAAGCAGCTCGC, the PBM binding z-score amounted to 2.27.

As for TCTCGGACGACACGAAGGTCAGAGCTTTCCAGAG, the PBM binding z-score is 1.95.

As for AAAGACAGGTGATGAAGGTAACTCAGGCTATCAT, the PBM binding z-score stood at 0.223.

In turn, TCTTGTAGTTCAGCAGGTTAAGAAAGCTGGCCAA had a PBM binding z-score of 1.18.

Sequence TAGAGTAGGTTAGTCGGGGCATTCAGCCAACATA returned a PBM binding z-score of 0.643.

Regarding CGTCCAAGGTCAGAGAGGTAAGTGAATGCCGAGT, the PBM binding z-score is 3.24.

CCGACTGTGGCAAAGGTTACCATACTCAGTACGA showed a PBM binding z-score of 2.56.

Take CAGCCGAGGTCAGGGCCAGTATAGGAGGAACGTT: the PBM binding z-score worked out at 4.36.

For CCAACTAGGTCAAGGTCAAAGTCGGTTTGTGCCA, the PBM binding z-score stood at 5.24.

On to CCTAGCAGGCCCATCTGGGTCACTCAAGGCTTGA, for which the PBM binding z-score was found to be 1.21.

Regarding CATCAAAGTTCAACTAAGGTAACGTAAAGCACGC, the PBM binding z-score was 4.5.

ACTAGCTGGTCAGCTGAGGTCACACACAATTCGG displayed a PBM binding z-score of 4.93.

In turn, TCTTGTAGATCAACAGGAGGTTGAGAAAGATCGA had a PBM binding z-score of 0.0993.

In the case of CTACCAAGGTGAACAAGGTCGTGGATTACTATTC, the PBM binding z-score came to 2.92.

In the case of ACTCGGAGGACAAAGGTCAGAGCTACGCCAGTGA, the PBM binding z-score worked out at 5.19.

TCTTGTAGATCAATAGAGTTTAAGAAAGTGCGCT yielded a PBM binding z-score of 0.263.

TAGCCCAGGTCATGCGGGCCAGTATAGTGTCGGC: the PBM binding z-score was 3.04.

Sequence AGAACAAGGGCAATGAGTTGATAGCACGGGTGGC had a PBM binding z-score of 0.000148.

The sequence CCTACTGGGCCACGAAAGGTCATTGAATCAGTGA came in with a PBM binding z-score of 5.07.

In turn, GCTTGTTGATCAAGGTTAAGAAAGACTAAGCTAA had a PBM binding z-score of 0.658.

Consider CCTACTGGGCCAAGGACATTGATCAGTCAAAGCA, for which the PBM binding z-score was -0.237.

Regarding AGAATGAGGTTATACCTAGATCAGGGAAGAAAGT, the PBM binding z-score is 1.44.

The subject of another assay is RARa homodimer (NR concentration 270 nM). The assay is described as above. The method, boiled down: as §1
Turning to TCTAGCAGGCCAGAGGGTCACACAAGAGGTACGG, the PBM binding z-score worked out at 0.0542.

As to AGTCAAAGTTCACTTGGTAACGTAAGATTCAGCT, the PBM binding z-score amounted to 0.876.

The sequence CCGACTGGGGCAGAAAGGTTACCATGCCATCCGG returned a PBM binding z-score of -0.141.

As for GCTCGGAGGACACGGTCAGAGCTTTGTCCGTAGA, the PBM binding z-score is -1.26.

As to CCTATTAGTTGACCATAAGGTCAACCGAAGCTCG, the PBM binding z-score turned out to be 3.95.

AGTCAAAGCTCATCTAGGTAACGTAAGATATGCT came in with a PBM binding z-score of -0.0154.

Sequence TCTAGTTGGTCACGAAGGTCACACACGACGGGTA showed a PBM binding z-score of 2.

TCAGATAGGTAATACAGGTGAAAGTCGGCATCTA gave a PBM binding z-score of 1.19.

Consider CAGCCTAGGTCGGGGCCAGTATAGGAGGAACGTT, for which the PBM binding z-score is -1.01.

CGAACTAGATCAAGGACAGTGAATCTCCGCACGC: the PBM binding z-score came to 0.262.

CGTCCAAGGTCAAGGTCAGCGAAAGAGACTCGAA gave a PBM binding z-score of 0.668.

In turn, CAGCCTAGGTCAAGGCCAGTATAGGAGGAACGTT returned a PBM binding z-score of -0.377.

Take ATACCAAGGTGATCGTGAGGTGGTTGATACTAAC: the PBM binding z-score turned out to be 0.144.

The sequence CAAACTAGGTCGCAGAGGTCAAAGTCCGTGCGTA had a PBM binding z-score of 1.48.

As for ATCTCTAAGTAAGACTCAGTTCAGTGAAGAACGC, the PBM binding z-score was found to be 1.22.

As to CGTCAAAGTTCAACTAAGGTAACGGAAAGCACGC, the PBM binding z-score stood at 1.31.

TCTTGTAGATTAAAGGTTAAGAAAGCCGAAGCCT registered a PBM binding z-score of 1.4.

For TCGTATAGGTAAAGGTGAAAGTCGAACGATATGA, the PBM binding z-score is 0.749.

On to CCTGCTAGGTCAATGGTCAACTAAAGCAGCTCGC, for which the PBM binding z-score is -0.296.

In turn, TCTCGGACGACACGAAGGTCAGAGCTTTCCAGAG had a PBM binding z-score of 0.13.

The sequence AAAGACAGGTGATGAAGGTAACTCAGGCTATCAT gave a PBM binding z-score of 1.

TCTTGTAGTTCAGCAGGTTAAGAAAGCTGGCCAA had a PBM binding z-score of 0.277.

For TAGAGTAGGTTAGTCGGGGCATTCAGCCAACATA, the PBM binding z-score came out at 1.35.

Sequence CGTCCAAGGTCAGAGAGGTAAGTGAATGCCGAGT returned a PBM binding z-score of 0.288.

The sequence CCGACTGTGGCAAAGGTTACCATACTCAGTACGA came in with a PBM binding z-score of 0.0109.

CAGCCGAGGTCAGGGCCAGTATAGGAGGAACGTT: the PBM binding z-score turned out to be 0.349.

Consider CCAACTAGGTCAAGGTCAAAGTCGGTTTGTGCCA, for which the PBM binding z-score was determined as 3.41.

On to CCTAGCAGGCCCATCTGGGTCACTCAAGGCTTGA, for which the PBM binding z-score was -0.257.

With CATCAAAGTTCAACTAAGGTAACGTAAAGCACGC, the PBM binding z-score turned out to be 3.5.

ACTAGCTGGTCAGCTGAGGTCACACACAATTCGG: the PBM binding z-score turned out to be 0.527.

TCTTGTAGATCAACAGGAGGTTGAGAAAGATCGA showed a PBM binding z-score of -0.378.

As to CTACCAAGGTGAACAAGGTCGTGGATTACTATTC, the PBM binding z-score is 0.0898.

ACTCGGAGGACAAAGGTCAGAGCTACGCCAGTGA came in with a PBM binding z-score of 2.21.

In the case of TCTTGTAGATCAATAGAGTTTAAGAAAGTGCGCT, the PBM binding z-score is 0.0115.

The sequence TAGCCCAGGTCATGCGGGCCAGTATAGTGTCGGC registered a PBM binding z-score of -0.161.

In turn, AGAACAAGGGCAATGAGTTGATAGCACGGGTGGC returned a PBM binding z-score of -0.325.

Sequence CCTACTGGGCCACGAAAGGTCATTGAATCAGTGA displayed a PBM binding z-score of 0.674.

The sequence GCTTGTTGATCAAGGTTAAGAAAGACTAAGCTAA had a PBM binding z-score of 0.254.

The sequence CCTACTGGGCCAAGGACATTGATCAGTCAAAGCA returned a PBM binding z-score of -0.533.

As for AGAATGAGGTTATACCTAGATCAGGGAAGAAAGT, the PBM binding z-score was -0.0854.

These data come from the supplement of paper PMC6555819.
